This passage reports growth results from PubChem BioAssay (NCI).

About 83,000 compounds went through this panel and 20% of them were active in at least one assay; those are over-represented in the sample as a whole.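 Plates (96-well) were seeded with cells, treated with compound at one concentration, and incubated for 48 hours before percent growth was determined.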 Values without a mark were called inactive. Calls of active or inactive are those of the source. The calls were made as follows: active = growth percent below 10; inactive = the rest.

Some test systems named below: T-47D breast; BT-549 breast; MDA-MB-435 melanoma; SW-620 colon; MCF7 breast; HCT-116 colon; HCC-2998 colon; KM12 colon.
Common to all, as to assay: NCI-60 one-dose screen, 48 h (100 = growth as untreated, 0 = no growth, -100 = all killed)
Common to all, as to conditions: 10 µM unless noted

In the case of `CC(C)(C)OC(=O)N[C@@H](Cc1ccccc1)C(=O)N(Cc1ccccc1)C1(C(=O)NCc2ccccc2)CCN(Cc2ccccc2)CC1`, the growth in the assay on T-47D breast was 38%; with BT-549 breast, 71%; in the assay on MDA-MB-435 melanoma it was 41%; in the assay on SW-620 colon it was 22.9%; with MCF7 breast it was 25.2%; in the assay with HCT-116 colon, 20.9%. For the same molecule, the growth in the assay with HCC-2998 colon was 47%; in the assay with KM12 colon, 18.7%.
With `CC1CCN(C(=O)CSc2nc3sc4c(c3c(=O)[nH]2)CCCC4)CC1`, the growth in the assay with T-47D breast is 102%; in the assay on BT-549 breast, 95.2%; with MDA-MB-435 melanoma, 95.6%; in the assay on SW-620 colon, 108%; in the assay with MCF7 breast, 109%; in the assay with HCT-116 colon, 112%. Also, the growth with HCC-2998 colon and with KM12 colon was 120% each time.
With `CCN(CC)S(=O)(=O)c1ccc2[nH]c(=O)cc(C(=O)Nc3ccc(OC)cc3OC)c2c1`, the growth in the assay with T-47D breast is 101%; in the assay on BT-549 breast it was 136%; in the assay with MDA-MB-435 melanoma, 108%; in the assay with SW-620 colon, 108%; with MCF7 breast, 99.6%; in the assay with HCT-116 colon, 97.3%. Besides, the growth is 75.3% in the assay with HCC-2998 colon and 110% in the assay with KM12 colon.
As for `C#CCC1(c2ccc(F)c(F)c2)NS(=O)(=O)c2ccccc21` (configuration not stated), the growth is 85.4% with T-47D breast; 110% in the assay with BT-549 breast; 107% with MDA-MB-435 melanoma; 108% with SW-620 colon; 94.1% in the assay on MCF7 breast; 95.5% with HCT-116 colon. For the same molecule, the growth in the assay on HCC-2998 colon and in the assay with KM12 colon was 102% throughout.
On to `O=C1CCC/C=C\C[C@H]2C=CC(=O)/C2=C/C[C@H](C/C=C\CC(F)(F)F)O1`, for which the growth with T-47D breast was 6.6% (active); with BT-549 breast, -18% (active); in the assay with MDA-MB-435 melanoma it was -22.8% (active); in the assay with SW-620 colon it was -15.7% (active); in the assay with MCF7 breast, 6.19% (active); with HCT-116 colon it was -51.4% (active). Moreover, the growth in the assay on HCC-2998 colon was -83.7% (active); with KM12 colon, -71.3% (active).
Take `O=C(CN1CCN(c2cc3c(cc2F)c(=O)c(C(=O)O)cn3C2CC2)CC1)Nc1ccc(C(=O)/C=C/c2ccccc2)cc1`: the growth is 85.1% in the assay with T-47D breast; 9.61% (active) in the assay on BT-549 breast; 19.2% in the assay with MDA-MB-435 melanoma; 41% in the assay on SW-620 colon; 12.5% with MCF7 breast; -83.6% (active) with HCT-116 colon. Besides, the growth is 70.1% in the assay with HCC-2998 colon and 25.3% with KM12 colon.
With `Cc1cccc(NC(=O)c2sc3nc4c(cc3c2N)CCC4)c1C`, the growth in the assay with T-47D breast was 64%; in the assay on BT-549 breast, 61.7%; in the assay on MDA-MB-435 melanoma, -26.9% (active); with SW-620 colon, 28.6%; in the assay with MCF7 breast it was 13%; in the assay with HCT-116 colon it was 19.7%. Further, the growth with HCC-2998 colon was 33.1%; in the assay with KM12 colon, 12.2%.
Regarding `COc1cc(/C=C\c2cc(OC)c(OC)c(OC)c2)cc(N/C=C\C(=O)c2c[nH]c3ccccc23)c1OC`, the growth was -5.64% (active) in the assay with T-47D breast; 41.2% in the assay with BT-549 breast; 29.1% in the assay with MDA-MB-435 melanoma; -76% (active) in the assay on SW-620 colon; 4.09% (active) in the assay with MCF7 breast; -82.9% (active) in the assay with HCT-116 colon. For the same molecule, the values for the growth in the assay with HCC-2998 colon and with KM12 colon were 83.2% and 49.2%, respectively.
For the molecule `Cc1cc(NC(=O)COC(=O)c2sc3cc(F)ccc3c2Cl)no1`, the growth in the assay with T-47D breast was 102%; in the assay on BT-549 breast, 117%; in the assay on MDA-MB-435 melanoma, 108%; in the assay with SW-620 colon it was 108%; in the assay with MCF7 breast it was 106%; in the assay with HCT-116 colon, 103%. Moreover, the growth with HCC-2998 colon is 112%; in the assay on KM12 colon, 108%.
`O=[N+]([O-])c1cc(S(=O)(=O)OCC2CO2)ccc1Cl` (configuration not stated): the growth is 77.1% with T-47D breast; 91.3% in the assay on BT-549 breast; 97.7% in the assay with MDA-MB-435 melanoma; 41.2% in the assay on SW-620 colon; 75.5% with MCF7 breast; 54% in the assay with HCT-116 colon. Further, the growth with HCC-2998 colon is 107%; in the assay with KM12 colon, 82.6%.
In the case of `COc1ccc(-c2nc3sccn3c2-c2ccnc(NCCCNS(=O)(=O)c3ccc(F)cc3)n2)cc1`, the growth with T-47D breast was -12.7% (active); with BT-549 breast, 10%; with MDA-MB-435 melanoma it was 14.1%; in the assay on SW-620 colon, 23.2%; in the assay with MCF7 breast it was 11.6%; in the assay with HCT-116 colon, 8.56% (active). Besides, the growth with HCC-2998 colon was 52%; with KM12 colon, 9.82% (active).
For `CC/C=C\C[C@H](O)C/C=C1/C(=O)C(Cl)=C[C@@H]1C/C=C\CCCC(=O)O`, the growth with T-47D breast is 56.9%; in the assay with BT-549 breast it was 58.5%; in the assay with MDA-MB-435 melanoma it was 19.3%; in the assay on SW-620 colon it was 2.12% (active); with MCF7 breast, 26.3%; in the assay with HCT-116 colon, -88.6% (active). Besides, the growth is 76.4% in the assay with HCC-2998 colon and 46.4% with KM12 colon.
`CC/C=C\C/C=C\C[C@H](O)C/C=C1/C(=O)C=C[C@H]1C/C=C\CCC(=O)OC`: the growth in the assay on T-47D breast was 16.7% [8.25 µM]; in the assay on BT-549 breast it was 14.6% [8.25 µM]; with MDA-MB-435 melanoma, -14.1% [8.25 µM] (active); in the assay on SW-620 colon, 6.55% [8.25 µM] (active); with MCF7 breast, 28.1% [8.25 µM]; in the assay on HCT-116 colon, -41.6% [8.25 µM] (active). The values for the growth with HCC-2998 colon and with KM12 colon were 61.2% [8.25 µM] and 3.51% [8.25 µM] (active), respectively.
Regarding `O=C1CCC(=O)N1Cc1ccccc1`, the growth in the assay with T-47D breast is 113%; with BT-549 breast, 111%; in the assay on MDA-MB-435 melanoma, 99.4%; with SW-620 colon, 100%; in the assay on MCF7 breast, 91.5%; in the assay with HCT-116 colon it was 98.6%. The growth in the assay on HCC-2998 colon is 101%; in the assay with KM12 colon it was 96.4%.
